This passage reports activity (protection/inhibition) results from PubChem BioAssay AID651871 (Sanford-Burnham Center for Chemical Genomics, 2012).

Values joined by “and” are separate entries in the source; they are usually repeats but may differ in a detail not shown here. Equal entries are not always repeated.

For this test, the system named is H9c2. Put plainly: protection of cardiomyocytes from stress damage, SAR follow-up, cell-based, panel, H9c2 and HL-1, ATP luminescence, set 2 (AID 651871).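 Also: cells exposed to stressor for 2 h before ATP readout; reference of the scale not given here.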 The conditions noted are these: H9c2/HL-1 cardiomyocytes, 2-deoxyglucose stress, with 2-deoxyglucose; run 14, at 79 µM (top of the series).
Regarding `COc1ccc2nc(-c3cc(OC)c(OC)c(OC)c3)cc(C(=O)NCC(=O)Nc3ccc(C(C)=O)cc3)c2c1`, the activity (protection/inhibition) amounted to 89.3%.
As for `COc1ccc2c(c1OC)C(=O)N1c3ccccc3C(=O)N(Cc3cccc(Cl)c3Cl)C21` (stereo not drawn), the activity (protection/inhibition) was 74.7% and 78.2% and -6.22%.
Turning to `CCOC(=O)c1cccc(NC(=O)CNC(=O)c2cc(-c3cc(OC)c(OC)c(OC)c3)nc3ccccc23)c1`, the activity (protection/inhibition) is 95.1%.
